Data taken from PubChem BioAssay (EPA / NIEHS).
Where “and” joins values, the source holds several entries; their conditions need not be identical. Identical values can stand only once. A structure can be active in one record and inactive in another. Calls of active or inactive are those of the source. The calls were made as follows: active = hit-call score of the fitted dose curve at least 0.9, where 1 is the maximum; inactive = score below 0.9.

How the values were obtained:
Conditions in all cases: mRNA level, 48 h; actives raise or lower the signal
[1] = read-out: flavin-containing dimethylaniline monooxygenases 3 (FMO3), FMO3 (gene 2328); assay: LTEA_HepaRG_FMO3: Life Technologies and Expression Analysis (LTEA) Assay for flavin-containing dimethylaniline monooxygenases 3 (FMO3) using HepaRG (AID 2283453);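 as to AC50: differentiated human HepaRG liver cells in serum-free induction medium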
In short: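 Eight-point concentration-response in serum-free HepaRG cultures (top 100 uM, 0.5% DMSO, 48 h). Read-out: FMO3 mRNA level normalized to three endogenous control genes, fitted bidirectionally versus vehicle.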

[2] = read-out: Cytochrome P450 (CYP1A1), CYP1A1 (gene 1543); assay: LTEA_HepaRG_CYP1A1: Life Technologies and Expression Analysis (LTEA) Assay for Cytochrome P450 (CYP1A1) using HepaRG (AID 2283454)
In short: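 Using HepaRG cultures with 0.5% DMSO as vehicle, eight-concentration exposures (max 100 uM) lasted 48 h. Transcript levels were measured by TaqMan qRT-PCR and normalized to ACTB, GAPDH and POLR2A.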

[3] = read-out: CFLAR gene, CFLAR (gene 8837); assay: LTEA_HepaRG_CFLAR: Life Technologies and Expression Analysis (LTEA) Assay for CFLAR gene using HepaRG (AID 2283455)
In short: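 qRT-PCR read-out (Fluidigm/TaqMan) of CFLAR mRNA, normalized to three housekeeping genes, in differentiated human HepaRG cells after 48 h chemical exposure; 8-point half-log series from 100 uM in 0.5% DMSO; bidirectional curve fitting versus DMSO.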

[4] = read-out: Forkhead box O1 (FOXO1), FOXO1 (gene 2308); assay: LTEA_HepaRG_FOXO1: Life Technologies and Expression Analysis (LTEA) Assay for Forkhead box O1 (FOXO1) using HepaRG (AID 2283456)
In short: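 HepaRG, 48 h exposure, 8-pt half-log series from 100 uM in 0.5% DMSO, duplicates; Fluidigm qRT-PCR mRNA, housekeeping-normalised; bidirectional fit vs DMSO baseline.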

[5] = read-out: growth arrest and DNA damage 45 (GADD45A), GADD45A (gene 1647); assay: LTEA_HepaRG_GADD45A: Life Technologies and Expression Analysis (LTEA) Assay for growth arrest and DNA damage 45 (GADD45A) using HepaRG (AID 2283458)
In short: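 HepaRG, 48 h exposure, 8 conc. (top 100 uM, half-log steps), 0.5% DMSO vehicle, duplicates. Read-out: qRT-PCR mRNA level, housekeeping-normalized (ACTB/GAPDH/POLR2A). Curves fit bidirectionally vs DMSO baseline.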

[6] = read-out: Forkhead box O3 (FOXO3), FOXO3 (gene 2309); assay: LTEA_HepaRG_FOXO3: Life Technologies and Expression Analysis (LTEA) Assay for Forkhead box O3 (FOXO3) using HepaRG (AID 2283459)
In short: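 qRT-PCR readout of FOXO3 transcript, normalized to three housekeeping genes (ACTB, GAPDH, POLR2A); gain or loss fitted against 0.5% DMSO vehicle. HepaRG cells, 48 h chemical exposure, 8-point half-log series, top 100 uM.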

[7] = read-out: ABC Transporter (ABCB1), ABCB1 (gene 5243); assay: LTEA_HepaRG_ABCB1: Life Technologies and Expression Analysis (LTEA) Assay for ABC Transporter (ABCB1) using HepaRG (AID 2283460)
In short: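 HepaRG, 48 h exposure, 8-pt half-log series from 100 uM, 0.5% DMSO vehicle, duplicates. Readout: ABCB1 transcript by Fluidigm TaqMan qRT-PCR, housekeeping-normalized; bidirectional curve fit vs DMSO baseline.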

[8] = read-out: growth arrest and DNA damage 45 (GADD45B), GADD45B (gene 4616); assay: LTEA_HepaRG_GADD45B: Life Technologies and Expression Analysis (LTEA) Assay for growth arrest and DNA damage 45 (GADD45B) using HepaRG (AID 2283461)
In short: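 Human HepaRG monolayers receive chemicals for 48 h at eight half-log concentrations, highest 100 uM, in 0.5% DMSO. Expression is measured by TaqMan qRT-PCR and normalized to ACTB, GAPDH and POLR2A.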

[9] = read-out: ABC Transporter (ABCC3), ABCC3 (gene 8714); assay: LTEA_HepaRG_ABCC3: Life Technologies and Expression Analysis (LTEA) Assay for ABC Transporter (ABCC3) using HepaRG (AID 2283462)
In short: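 Transcriptional change of ABCC3 in HepaRG after 48 h treatment, determined by qRT-PCR normalized to endogenous controls. Concentrations spanned eight half-log steps to 100 uM in 0.5% DMSO.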

[10] = read-out: ABC Transporter (ABCB11), ABCB11 (gene 8647); assay: LTEA_HepaRG_ABCB11: Life Technologies and Expression Analysis (LTEA) Assay for ABC Transporter (ABCB11) using HepaRG (AID 2283463)
In short: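 HepaRG, 48 h exposure, 8-pt half-log CRC top 100 uM, 0.5% DMSO vehicle, duplicates. Readout: TaqMan qRT-PCR of ABCB11 mRNA, housekeeping-normalized (ACTB/GAPDH/POLR2A). Bidirectional fit vs DMSO baseline.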

[11] = read-out: ABC Transporter (ABCC2), ABCC2 (gene 1244); assay: LTEA_HepaRG_ABCC2: Life Technologies and Expression Analysis (LTEA) Assay for ABC Transporter (ABCC2) using HepaRG (AID 2283464)
In short: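 After plating and 48 h culture, HepaRG medium is replaced with serum-free induction medium and chemicals are added (8 concentrations, max 100 uM, 0.5% DMSO) for 48 h. Total RNA then undergoes qRT-PCR for ABCC2 with housekeeping normalization.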

[12] = read-out: Broad substrate specificity ATP-binding cassette transporter ABCG2 (Homo sapiens) (UniProt Q9UNQ0); assay: LTEA_HepaRG_ABCG2: Life Technologies and Expression Analysis (LTEA) Assay for ABC Transporter (ABCG2) using HepaRG (AID 2283465)
In short: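 HepaRG, 48 h exposure, 8-pt half-log series from 100 uM, 0.5% DMSO vehicle, duplicates. Readout: ABCG2 transcript by qRT-PCR (Fluidigm array), housekeeping-normalized; bidirectional curve fit relative to DMSO baseline.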

[13] = read-out: ATP-citrate lyase (ACLY), ACLY (gene 47); assay: LTEA_HepaRG_ACLY: Life Technologies and Expression Analysis (LTEA) Assay for ATP-citrate lyase (ACLY) using HepaRG (AID 2283466)
In short: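 qRT-PCR readout of ACLY transcript after 48 h chemical treatment of HepaRG cells; expression normalized to three housekeeping genes. Eight-point half-log series, highest 100 uM, 0.5% DMSO vehicle. Gain or loss fitted against DMSO baseline.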

[14] = read-out: Alkaline Phosphatase, Placental (ALPP) gene, ALPP (gene 250); assay: LTEA_HepaRG_ALPP: Life Technologies and Expression Analysis (LTEA) Assay for Alkaline Phosphatase, Placental (ALPP) gene using HepaRG (AID 2283468);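 as to AC50: differentiated human HepaRG liver cells in serum-free induction medium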
In short: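 Using human liver HepaRG cells, chemicals are tested in duplicate over 48 h at half-log concentrations topping at 100 uM; phenobarbital 1 mM serves as induction control. ALPP mRNA change by qRT-PCR, bidirectional fit against vehicle.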

[15] = read-out: Bcl-2 (BAD) gene, BAD (gene 572); assay: LTEA_HepaRG_BAD: Life Technologies and Expression Analysis (LTEA) Assay for Bcl-2 (BAD) gene using HepaRG (AID 2283469)
In short: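 HepaRG, 48 h exposure, 8-pt half-log curve from 100 uM in 0.5% DMSO, duplicates. Readout: TaqMan qRT-PCR for BAD mRNA, housekeeping-normalised (ACTB/GAPDH/POLR2A); gain or loss fitted against DMSO baseline.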

[16] = read-out: Bcl-2 (BAX) gene, BAX (gene 581); assay: LTEA_HepaRG_BAX: Life Technologies and Expression Analysis (LTEA) Assay for Bcl-2 (BAX) gene using HepaRG (AID 2283470)
In short: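 qRT-PCR read-out of BAX mRNA, normalized to three housekeeping genes, after 48 h chemical exposure of human HepaRG cells in serum-free induction medium; eight-point half-log series, top 100 uM, 0.5% DMSO vehicle; bidirectional fit versus DMSO.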

[17] = read-out: adenosine kinase (ADK) gene, ADK (gene 132); assay: LTEA_HepaRG_ADK: Life Technologies and Expression Analysis (LTEA) Assay for adenosine kinase (ADK) gene using HepaRG (AID 2283471)
In short: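 Following 48 h exposure of HepaRG cells in 0.5% DMSO (top concentration 100 uM, duplicate wells), ADK mRNA induction or suppression was measured by qRT-PCR, normalised to ACTB/GAPDH/POLR2A, and fitted bidirectionally relative to vehicle.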

[18] = read-out: Alpha-fetoprotein (AFP) gene, AFP (gene 174); assay: LTEA_HepaRG_AFP: Life Technologies and Expression Analysis (LTEA) Assay for Alpha-fetoprotein (AFP) gene using HepaRG (AID 2283472)
In short: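 qRT-PCR (Fluidigm TaqMan) readout of AFP transcript, normalized to three housekeeping genes, fitted bidirectionally against 0.5% DMSO baseline. HepaRG cells received chemicals for 48 h in serum-free induction medium, top concentration 100 uM, half-log steps.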

Measured: AC50

Broad substrate specificity ATP-binding cassette transporter ABCG2 (Homo sapiens), sequence (Q9UNQ0 whole entry, looked up): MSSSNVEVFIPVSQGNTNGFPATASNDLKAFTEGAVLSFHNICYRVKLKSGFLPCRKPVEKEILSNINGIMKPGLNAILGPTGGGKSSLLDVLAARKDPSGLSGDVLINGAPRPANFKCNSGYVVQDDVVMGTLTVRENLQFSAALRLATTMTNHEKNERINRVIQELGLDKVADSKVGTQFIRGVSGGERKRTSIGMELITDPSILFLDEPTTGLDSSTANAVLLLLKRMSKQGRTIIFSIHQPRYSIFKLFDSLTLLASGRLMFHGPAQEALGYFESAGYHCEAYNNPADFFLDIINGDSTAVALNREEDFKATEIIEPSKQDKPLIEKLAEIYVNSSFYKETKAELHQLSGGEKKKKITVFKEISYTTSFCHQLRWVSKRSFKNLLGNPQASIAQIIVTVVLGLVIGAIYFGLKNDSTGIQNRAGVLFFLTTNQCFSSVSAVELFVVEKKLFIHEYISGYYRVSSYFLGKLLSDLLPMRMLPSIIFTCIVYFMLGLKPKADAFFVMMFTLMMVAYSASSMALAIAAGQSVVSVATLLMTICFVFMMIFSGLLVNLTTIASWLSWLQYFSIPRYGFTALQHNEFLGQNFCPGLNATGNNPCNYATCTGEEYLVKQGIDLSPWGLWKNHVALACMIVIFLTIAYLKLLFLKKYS

O=S1OCC2C(CO1)C1(Cl)C(Cl)=C(Cl)C2(Cl)C1(Cl)Cl (stereo not drawn)
active: [1] 83.4 µM | [2] 50 µM | [10] 50 µM | [13] 87.1 µM | [18] 50 µM
inactive: all other assays above

CN1CSC(=S)N(C)C1
active: [2] 28.4 µM
inactive: all other assays above

O=C(O)CCCOc1ccc(Cl)cc1Cl
active: [2] 50.8 µM | [12] 11.6 µM | [13] 50.8 µM | [17] 50.8 µM
inactive: all other assays above

CNC(=O)Oc1ccccc1OC(C)C
not listed: [13] | [14]
inactive: all other assays above

COP(=O)(OC)OC=C(Cl)Cl
inactive: all assays above

N#Cc1c(Cl)c(Cl)c(Cl)c(C#N)c1Cl
active: [1] 36.6 µM | [2] 23.1 µM | [3] 50 µM | [4] 21.2 µM | [6] 15.2 µM | [10] 47.1 µM | [16] 23.9 µM
not listed: [14]
inactive: all other assays above

CCCN(CCOc1c(Cl)cc(Cl)cc1Cl)C(=O)n1ccnc1
active: [1] 33 µM | [2] 2.56 µM | [3] 85.2 µM | [4] 88.7 µM | [5] 45.8 µM | [7] 3.22 µM | [10] 25.5 µM | [11] 84.8 µM | [12] 10.8 µM | [13] 12.5 µM | [14] 35.6 µM | [16] 50 µM | [18] 22.5 µM
inactive: [6] | [8] | [9] | [15] | [17]

O=S(=O)(O)C(F)(F)C(F)(F)C(F)(F)C(F)(F)C(F)(F)C(F)(F)C(F)(F)C(F)(F)F
inactive: [2] | [3] | [4] | [5] | [6] | [7] | [8] | [9] | [10] | [11] | [12] | [13] | [14] | [15] | [16] | [17] | [18]
active: [2] 22.6 µM | [3] 13.2 µM | [4] 13.3 µM | [10] 90.7 µM and 85.1 µM and 86.6 µM | [11] 14.2 µM and 90.7 µM | [12] 14.4 µM and 7.01 µM | [13] 50 µM and 9.92 µM | [14] 36.6 µM and 50 µM and 48 µM | [16] 50 µM and 48 µM | [17] 12.8 µM | [18] 77.9 µM and 80.1 µM and 75.8 µM

CC[C@H](C)[C@H]1O[C@]2(C=C[C@@H]1C)C[C@@H]1C[C@@H](C/C=C(\C)[C@@H](O[C@H]3C[C@H](OC)[C@@H](O[C@H]4C[C@H](OC)[C@@H](O)[C@H](C)O4)[C@H](C)O3)[C@@H](C)/C=C/C=C3\CO[C@@H]4[C@H](O)C(C)=C[C@@H](C(=O)O1)[C@]34O)O2 (tested in a mixture with another compound)
active: [1] 14 µM | [2] 0.361 µM | [3] 30.2 µM | [4] 17.5 µM | [7] 55.2 µM | [8] 7.13 µM | [9] 46.5 µM | [10] 15.8 µM | [11] 30.2 µM | [12] 13.7 µM | [13] 52.2 µM | [14] 9.57 µM | [16] 7.73 µM
inactive: [5] | [6] | [15] | [17] | [18]

CC(C)(C)C(O)/C(=C\c1ccc(Cl)cc1Cl)n1cncn1 (stereo not drawn)
active: [1] 33.8 µM | [2] 9.3 µM | [3] 76.6 µM | [4] 89.4 µM | [6] 82.3 µM | [7] 84.4 µM | [8] 87.1 µM | [10] 25.1 µM | [11] 80.6 µM | [13] 88.9 µM | [14] 22 µM | [16] 59.4 µM | [18] 19.8 µM
inactive: [5] | [9] | [12] | [15] | [17]

Cc1[nH]c(=O)n(C(C)(C)C)c(=O)c1Cl
active: [2] 24.1 µM | [6] 50 µM
inactive: all other assays above

O=C(NC(=O)c1c(F)cccc1F)Nc1ccc(OC(F)(F)C(F)OC(F)(F)F)c(Cl)c1 (stereo not drawn)
active: [2] 21.2 µM | [13] 25 µM
inactive: all other assays above
